Data as given in publication PMC7862700, “An all-to-all approach to the identification of sequence-specific readers for epigenetic DNA modifications on cytosine”.

Legend:
Test in all cases: DAPPL (digital affinity profiling via proximity ligation, sequencing); 10 mM Tris-HCl pH 7.5, 50 mM NaCl, 1 mM DTT, 4% glycerol, room temperature, 30 min; GST-TFs on glutathione beads, 16-mer random dsDNA library, 0.1% formaldehyde crosslink after washing; high values mean tight binding
Settings in all cases: protein: recombinant; tags: N-terminal GST; dsDNA, one strand shown
ERF = target: T1, ERF (Homo sapiens, UniProt P50548 1-548)
T1 sequence: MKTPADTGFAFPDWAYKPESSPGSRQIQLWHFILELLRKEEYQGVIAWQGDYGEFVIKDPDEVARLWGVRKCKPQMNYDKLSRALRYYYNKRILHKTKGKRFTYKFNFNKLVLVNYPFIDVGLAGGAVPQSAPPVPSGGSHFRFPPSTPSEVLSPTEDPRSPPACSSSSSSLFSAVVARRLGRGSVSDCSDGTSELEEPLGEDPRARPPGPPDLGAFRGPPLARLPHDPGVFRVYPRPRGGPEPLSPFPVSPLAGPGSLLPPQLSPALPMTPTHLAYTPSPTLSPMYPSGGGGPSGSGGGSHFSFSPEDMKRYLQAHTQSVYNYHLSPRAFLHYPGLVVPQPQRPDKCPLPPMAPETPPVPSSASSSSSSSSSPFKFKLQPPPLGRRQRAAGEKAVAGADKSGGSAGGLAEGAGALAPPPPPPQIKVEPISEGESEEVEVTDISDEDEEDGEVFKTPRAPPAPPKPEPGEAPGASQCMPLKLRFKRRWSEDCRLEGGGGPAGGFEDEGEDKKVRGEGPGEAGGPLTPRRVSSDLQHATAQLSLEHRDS
Outline: (§1)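 Binding signal is each hexamer's read frequency for a factor divided by its frequency in the tag-only sample. The factors were GST-fused human transcription factors from yeast, captured on glutathione beads, DNA-barcoded and pooled with that sample. Pools were incubated with 200 nmole of a random double-stranded 16-mer DNA library in Tris/NaCl/DTT/glycerol buffer at room temperature for 30 min, then washed, crosslinked with 0.1% formaldehyde, proximity-ligated with BsaI/T4 ligase (1 h, 37 °C), PCR-amplified and sequenced on an Illumina NextSeq500.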

ETV3L = target: T2, ETV3L (Homo sapiens, UniProt Q6ZN32 1-361)
T2 sequence: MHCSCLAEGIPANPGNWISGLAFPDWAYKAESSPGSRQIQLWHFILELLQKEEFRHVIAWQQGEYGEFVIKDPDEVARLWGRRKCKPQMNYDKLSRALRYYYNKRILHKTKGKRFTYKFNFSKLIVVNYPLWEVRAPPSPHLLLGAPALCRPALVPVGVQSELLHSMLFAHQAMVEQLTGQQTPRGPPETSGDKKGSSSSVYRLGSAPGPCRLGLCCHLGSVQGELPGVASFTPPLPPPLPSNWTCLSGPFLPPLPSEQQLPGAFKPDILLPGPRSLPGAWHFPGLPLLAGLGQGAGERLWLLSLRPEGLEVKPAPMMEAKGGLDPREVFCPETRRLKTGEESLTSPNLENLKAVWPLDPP
Outline: as §1

ETS2 = target: T3, ETS2 (Homo sapiens, UniProt P15036 1-469)
T3 sequence: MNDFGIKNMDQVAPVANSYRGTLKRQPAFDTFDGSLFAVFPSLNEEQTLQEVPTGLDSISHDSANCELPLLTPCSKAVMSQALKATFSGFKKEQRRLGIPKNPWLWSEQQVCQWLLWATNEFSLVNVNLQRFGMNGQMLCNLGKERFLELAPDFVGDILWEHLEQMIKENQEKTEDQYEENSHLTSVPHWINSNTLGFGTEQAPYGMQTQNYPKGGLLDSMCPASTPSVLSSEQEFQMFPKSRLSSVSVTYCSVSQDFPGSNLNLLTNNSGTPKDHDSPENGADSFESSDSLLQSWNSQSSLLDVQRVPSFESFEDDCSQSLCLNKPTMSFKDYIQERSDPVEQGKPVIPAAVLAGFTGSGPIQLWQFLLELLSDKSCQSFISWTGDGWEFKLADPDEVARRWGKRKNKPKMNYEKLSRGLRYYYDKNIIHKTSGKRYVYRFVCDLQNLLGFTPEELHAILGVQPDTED
Outline: as §1

SPDEF = target: T4, SPDEF (Homo sapiens, UniProt O95238 1-335)
T4 sequence: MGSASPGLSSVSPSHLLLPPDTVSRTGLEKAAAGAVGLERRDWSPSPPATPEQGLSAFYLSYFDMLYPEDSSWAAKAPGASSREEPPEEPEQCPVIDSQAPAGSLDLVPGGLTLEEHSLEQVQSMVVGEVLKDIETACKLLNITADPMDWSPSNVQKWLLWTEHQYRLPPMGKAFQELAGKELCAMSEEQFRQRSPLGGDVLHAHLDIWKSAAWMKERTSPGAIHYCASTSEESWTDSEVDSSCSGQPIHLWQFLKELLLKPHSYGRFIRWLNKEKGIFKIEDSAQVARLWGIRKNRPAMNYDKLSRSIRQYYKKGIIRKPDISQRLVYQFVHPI
Outline: as §1

ETV7 = target: T5, ETV7 (Homo sapiens, UniProt Q9Y603 1-341)
T5 sequence: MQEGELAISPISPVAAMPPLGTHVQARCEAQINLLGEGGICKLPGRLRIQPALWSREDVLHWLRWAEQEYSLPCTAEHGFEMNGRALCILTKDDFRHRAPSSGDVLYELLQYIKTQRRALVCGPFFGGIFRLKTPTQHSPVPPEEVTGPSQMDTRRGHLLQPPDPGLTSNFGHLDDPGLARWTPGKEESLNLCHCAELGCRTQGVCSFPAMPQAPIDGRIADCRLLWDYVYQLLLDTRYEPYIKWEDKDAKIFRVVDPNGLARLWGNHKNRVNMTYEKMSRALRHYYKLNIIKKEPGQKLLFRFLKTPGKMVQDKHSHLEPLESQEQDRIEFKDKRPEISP
Outline: as §1

ELF5 = target: T6, ELF5 (Homo sapiens, UniProt Q9UKW6-2 1-255)
T6 sequence: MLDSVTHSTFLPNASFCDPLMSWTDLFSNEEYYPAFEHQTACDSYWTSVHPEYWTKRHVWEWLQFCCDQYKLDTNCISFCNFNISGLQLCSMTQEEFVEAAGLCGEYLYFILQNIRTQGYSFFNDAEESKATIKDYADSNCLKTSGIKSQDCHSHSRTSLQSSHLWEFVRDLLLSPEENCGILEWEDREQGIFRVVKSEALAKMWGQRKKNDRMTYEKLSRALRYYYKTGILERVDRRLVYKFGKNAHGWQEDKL
Outline: as §1

ETV3 = target: T7, ETV3 (Homo sapiens, UniProt P41162-2 1-143)
T7 sequence: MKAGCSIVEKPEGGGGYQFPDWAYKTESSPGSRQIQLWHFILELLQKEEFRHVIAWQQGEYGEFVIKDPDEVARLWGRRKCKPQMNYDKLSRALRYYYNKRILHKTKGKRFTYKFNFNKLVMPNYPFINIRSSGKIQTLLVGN
Outline: as §1

ETV6 = ETV6 (Homo sapiens, UniProt P41212 1-452)
Outline: as §1

Sequence of ETV6 (P41212 whole entry): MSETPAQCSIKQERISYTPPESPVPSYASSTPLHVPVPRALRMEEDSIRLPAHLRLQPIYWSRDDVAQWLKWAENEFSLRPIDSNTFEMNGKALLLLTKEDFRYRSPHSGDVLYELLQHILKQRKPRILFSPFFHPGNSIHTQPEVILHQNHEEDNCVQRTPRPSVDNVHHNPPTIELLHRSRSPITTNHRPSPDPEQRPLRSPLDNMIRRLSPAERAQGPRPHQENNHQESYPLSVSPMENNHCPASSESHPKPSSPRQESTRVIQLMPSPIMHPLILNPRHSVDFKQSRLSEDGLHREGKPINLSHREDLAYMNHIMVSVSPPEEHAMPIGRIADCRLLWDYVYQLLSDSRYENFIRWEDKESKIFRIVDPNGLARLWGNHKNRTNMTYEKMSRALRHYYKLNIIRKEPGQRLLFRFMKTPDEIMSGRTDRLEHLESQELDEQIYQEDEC

| Sequence | binding signal (ERF) | binding signal (ETV3L) | binding signal (ETS2) | binding signal (SPDEF) | binding signal (ETV7) | binding signal (ELF5) | binding signal (ETV3) | binding signal (ETV6) |
| --- | --- | --- | --- | --- | --- | --- | --- | --- |
| AGATGA | 1.18 fold enrichment (6-mer frequency, TF over GST control) | 1.01 fold enrichment (6-mer frequency, TF over GST control) | 1.05 fold enrichment (6-mer frequency, TF over GST control) | 1.14 fold enrichment (6-mer frequency, TF over GST control) | 1.15 fold enrichment (6-mer frequency, TF over GST control) | 1.05 fold enrichment (6-mer frequency, TF over GST control) | 1.1 fold enrichment (6-mer frequency, TF over GST control) | 1.13 fold enrichment (6-mer frequency, TF over GST control) |
| TTATTC | 1.45 fold enrichment (6-mer frequency, TF over GST control) | 1.47 fold enrichment (6-mer frequency, TF over GST control) | 1.37 fold enrichment (6-mer frequency, TF over GST control) | 1.41 fold enrichment (6-mer frequency, TF over GST control) | 1.43 fold enrichment (6-mer frequency, TF over GST control) | 1.34 fold enrichment (6-mer frequency, TF over GST control) | 1.29 fold enrichment (6-mer frequency, TF over GST control) | 1.32 fold enrichment (6-mer frequency, TF over GST control) |
| TGGGCT | 1.27 fold enrichment (6-mer frequency, TF over GST control) | 1.45 fold enrichment (6-mer frequency, TF over GST control) | 1.5 fold enrichment (6-mer frequency, TF over GST control) | 1.28 fold enrichment (6-mer frequency, TF over GST control) | 1.49 fold enrichment (6-mer frequency, TF over GST control) | 1.32 fold enrichment (6-mer frequency, TF over GST control) | 1.41 fold enrichment (6-mer frequency, TF over GST control) | 1.32 fold enrichment (6-mer frequency, TF over GST control) |
| TGGTAC | 1.11 fold enrichment (6-mer frequency, TF over GST control) | 1.21 fold enrichment (6-mer frequency, TF over GST control) | 1.19 fold enrichment (6-mer frequency, TF over GST control) | 1.11 fold enrichment (6-mer frequency, TF over GST control) | 1.14 fold enrichment (6-mer frequency, TF over GST control) | 1.14 fold enrichment (6-mer frequency, TF over GST control) | 1.14 fold enrichment (6-mer frequency, TF over GST control) | 1.14 fold enrichment (6-mer frequency, TF over GST control) |
| ATACTC | 1.36 fold enrichment (6-mer frequency, TF over GST control) | 1.22 fold enrichment (6-mer frequency, TF over GST control) | 1.26 fold enrichment (6-mer frequency, TF over GST control) | 1.32 fold enrichment (6-mer frequency, TF over GST control) | 1.23 fold enrichment (6-mer frequency, TF over GST control) | 1.25 fold enrichment (6-mer frequency, TF over GST control) | 1.33 fold enrichment (6-mer frequency, TF over GST control) | 1.33 fold enrichment (6-mer frequency, TF over GST control) |
| CCCTGC | 1.18 fold enrichment (6-mer frequency, TF over GST control) | 1.18 fold enrichment (6-mer frequency, TF over GST control) | 1.12 fold enrichment (6-mer frequency, TF over GST control) | 1.11 fold enrichment (6-mer frequency, TF over GST control) | 1.22 fold enrichment (6-mer frequency, TF over GST control) | 1.2 fold enrichment (6-mer frequency, TF over GST control) | 1.22 fold enrichment (6-mer frequency, TF over GST control) | 1.2 fold enrichment (6-mer frequency, TF over GST control) |
| ACGCTG | 1.21 fold enrichment (6-mer frequency, TF over GST control) | 1.15 fold enrichment (6-mer frequency, TF over GST control) | 1.06 fold enrichment (6-mer frequency, TF over GST control) | 1.24 fold enrichment (6-mer frequency, TF over GST control) | 1.16 fold enrichment (6-mer frequency, TF over GST control) | 1.09 fold enrichment (6-mer frequency, TF over GST control) | 1.26 fold enrichment (6-mer frequency, TF over GST control) | 1.09 fold enrichment (6-mer frequency, TF over GST control) |
